PV pol inh = poliovirus RdRp elongation inhibitors, primary screen, biochemical, fluorescence polarization, total intensity. Genome polyprotein (Poliovirus type 1 (strain Mahoney)), P03300. poliovirus polymerase elongation; hits give low values. % elongation, % (compound at 16.7 µg/mL). 150,000 compounds, 0.66% hits; in the data active means % elongation below about 90%
Mtb MbtI inh = MbtI salicylate synthase inhibitors, primary screen, biochemical, fluorescence intensity; AID 493033, 2011; 100,000 compounds, 0.89% hits; purified MbtI enzyme, fluorescence intensity read-out; inhibition, % (no concentration beside the values); in the data active means inhibition mostly above about 56%, no sharp cut-off; inactive means mostly below about 77%
MenB inh = M. tuberculosis MenB inhibitors, primary screen, biochemical, absorbance. 1,4-dihydroxy-2-naphthoyl-CoA synthase (Mycobacterium tuberculosis (strain ATCC 25618 / …. MenB enzyme assay, absorbance read-out. inhibition, % (test concentration not listed). 100,000 compounds, 0.43% hits; in the data active means inhibition above about 21%, passing the limit was not always enough
Target sequence (P9WNP5 whole entry, looked up): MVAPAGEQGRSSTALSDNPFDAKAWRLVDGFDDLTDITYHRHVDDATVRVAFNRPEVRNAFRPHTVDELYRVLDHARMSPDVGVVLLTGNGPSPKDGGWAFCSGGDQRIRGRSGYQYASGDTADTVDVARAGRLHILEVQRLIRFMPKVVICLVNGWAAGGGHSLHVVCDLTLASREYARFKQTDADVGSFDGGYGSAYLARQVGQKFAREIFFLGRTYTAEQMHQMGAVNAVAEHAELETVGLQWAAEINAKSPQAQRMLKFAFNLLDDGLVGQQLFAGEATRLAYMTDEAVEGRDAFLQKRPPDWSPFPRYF
A number is an active result. Hits are enriched below; roughly 1.4% of the tested compounds scored in any of these assays.

Screening O=C(/C=C(/O)c1cccnc1)C(F)(F)F returned PV pol inh inactive, Mtb MbtI inh inactive and MenB inh inactive.
For COc1ccc(-c2sc(C(=O)O)cc2C)cc1 the results were PV pol inh inactive, Mtb MbtI inh inactive and MenB inh inactive.
O=C(Cn1c(=O)c2cccn2c2ccc(F)cc21)N1CCc2ccccc21 was read as PV pol inh inactive, Mtb MbtI inh inactive and MenB inh inactive.
`Cc1cc(N=Cc2c(O)n(-c3ccccc3F)c(=O)c3ccccc23)n[nH]1` gave PV pol inh inactive, Mtb MbtI inh inactive and MenB inh inactive.
`O=C1Nc2ccccc2/C1=N\N1C(=O)/C(=C/c2ccccc2)N=C1c1ccccc1` gave PV pol inh 88 and MenB inh inactive.
Screening c1ccc(Nc2ccccc2)cc1 returned PV pol inh inactive, Mtb MbtI inh inactive and MenB inh inactive.
Screening CCc1ccc(C=C2C(=O)N(C)C(=S)N(C)C2=O)cc1 returned PV pol inh inactive, Mtb MbtI inh 99 and MenB inh inactive.
For CCn1c(COc2ccc(C)cc2)nnc1SCC(=O)N1CCCc2ccccc21 the results were PV pol inh inactive, Mtb MbtI inh inactive and MenB inh inactive.
For CCCCNc1ccccc1C(=O)O the results were PV pol inh inactive, Mtb MbtI inh inactive and MenB inh inactive.
Screening CC(C)(C)c1cc(O)c2oc(=O)c(-c3nc(-c4ccccc4F)no3)cc2c1 returned PV pol inh inactive, Mtb MbtI inh inactive and MenB inh inactive.
Screening Cc1sc2ncnc(Sc3nnc(CN4CCCC4=O)o3)c2c1C returned PV pol inh inactive, Mtb MbtI inh inactive and MenB inh inactive.
O=C(NC1=NCCS1)c1cc(-c2ccc3c(c2)OCO3)nc2c1cnn2Cc1ccc(Cl)cc1 was read as PV pol inh inactive, Mtb MbtI inh inactive and MenB inh inactive.
Screening O=C(c1ccc(N2CCCC2=O)cc1)N1CCc2ccccc2C1 returned PV pol inh inactive, Mtb MbtI inh inactive and MenB inh inactive.
O=C(Nc1ccc2oc3ccccc3c2c1)c1ccc2nc[nH]c2c1 was read as PV pol inh inactive, Mtb MbtI inh inactive and MenB inh inactive.
Screening Cc1cc(CN2CCN(c3cccc(C)c3C)CC2)cs1 returned PV pol inh inactive.
CN(C)C(=S)SSC(=S)N(C)C was read as PV pol inh inactive, Mtb MbtI inh 87 and MenB inh inactive.
For COc1ccc(C(=O)N2CCn3cccc3C2c2ccccc2)cc1OC (centres undefined) the results were PV pol inh inactive, Mtb MbtI inh inactive and MenB inh inactive.
For COC(=O)c1c2n(c3ccccc3c1=O)CCCS2 the results were PV pol inh inactive, Mtb MbtI inh inactive and MenB inh inactive.
For CCN(CC)c1ccc2nnc(CCC(=O)N(CC)c3ccccc3)n2n1 the results were PV pol inh inactive, Mtb MbtI inh inactive and MenB inh inactive.
CC(=O)NS(=O)(=O)c1ccc(NC(=O)c2ccc(C)c(C)c2)cc1 was read as PV pol inh inactive, Mtb MbtI inh inactive and MenB inh 23.
`COC(=O)CNC(=O)c1cc(=O)c2ccccc2o1` gave PV pol inh inactive, Mtb MbtI inh inactive and MenB inh inactive.
`CCCc1cc(C(=O)OC)c(NC(=O)CCCC(=O)O)s1` gave PV pol inh inactive, Mtb MbtI inh inactive and MenB inh inactive.
CCOC(=O)c1sc2ncn(CC(=O)OC)c(=O)c2c1C was read as PV pol inh inactive and MenB inh inactive.
`Oc1ccc(C(=S)N2CCCCC2)cc1` gave PV pol inh inactive, Mtb MbtI inh 57.9 and MenB inh inactive.
`COc1ccc(CCNC(=S)N2CCCC(C(F)(F)F)C2)cc1` (centres undefined) gave PV pol inh 80.0, Mtb MbtI inh 83.7 and MenB inh inactive.
Screening NC(=S)Nc1ccc(C(=O)O)cc1 returned PV pol inh 81, Mtb MbtI inh inactive and MenB inh inactive.
For NC(=O)c1c(/N=C/c2cc(Br)ccc2O)sc2c1CCC2 the results were PV pol inh inactive and Mtb MbtI inh inactive.
For O=C1C=CC(=O)N1CCc1ccccc1 the results were PV pol inh inactive and Mtb MbtI inh 93.2.
COC(=O)c1ccc2nc(NC(=O)CN3C(=O)CCC3=O)sc2c1 was read as PV pol inh 75 and MenB inh inactive.
For S=c1[nH]c2ccccc2n1CCc1ccccc1 the results were PV pol inh 67, Mtb MbtI inh 81 and MenB inh inactive.
COc1ccc(-c2nc3c(=O)n(C)c(=O)nc-3n(C)n2)cc1OC was read as Mtb MbtI inh inactive.
NC(=S)c1ccccc1N was read as PV pol inh 55, Mtb MbtI inh inactive and MenB inh inactive.
Screening C=CCn1c(CNC(=O)c2ccccc2)n[nH]c1=S returned PV pol inh inactive, Mtb MbtI inh inactive and MenB inh inactive.
`NC(=O)C1CCN(C(=O)c2cccs2)CC1` gave PV pol inh inactive and MenB inh inactive.
COc1ccc(C(OCC(O)CN2CCC(C(N)=O)CC2)c2ccc(OC)cc2)cc1 (centres undefined) was read as PV pol inh inactive, Mtb MbtI inh inactive and MenB inh inactive.
Screening CC(=O)NC(NC(C)=O)c1ccc2c(c1)OCO2 returned PV pol inh inactive, Mtb MbtI inh inactive and MenB inh 31.
Screening Oc1ccc(O)c(C2CC3CCC2C3)c1 (centres undefined) returned PV pol inh inactive, Mtb MbtI inh 102 and MenB inh inactive.
For C=CCN1C(=O)/C(=C/c2cn(C(C)CC)c3ccccc23)C(=O)NC1=S (centres undefined) the results were PV pol inh inactive, Mtb MbtI inh inactive and MenB inh inactive.
Screening Clc1ncnc2sc3c(c12)CCCC3 returned PV pol inh inactive, Mtb MbtI inh inactive and MenB inh inactive.
Screening Cc1cccc(OCCCC(=O)O)c1 returned PV pol inh inactive and Mtb MbtI inh inactive.
For CCOC(=O)c1c(NC(=O)COc2ccc(CC)cc2)sc2c1CCCC2 the results were PV pol inh inactive.
For Cc1ccc(C(=O)NCc2ccccc2F)s1 the results were PV pol inh inactive, Mtb MbtI inh inactive and MenB inh inactive.
Screening CCC1C(=O)NN=C1C (centres undefined) returned PV pol inh inactive, Mtb MbtI inh inactive and MenB inh inactive.
O=C1C=CC(=O)N1c1ccc(F)c(Cl)c1 was read as PV pol inh inactive and Mtb MbtI inh 93.4.
For O=c1c2cc(-c3ccccc3)sc2nc2c3ccccc3cnn12 the results were Mtb MbtI inh inactive.
CCN(CC)C(=O)c1sc(NC(=O)C(C)Sc2nc(-c3ccccc3)cc(C(F)(F)F)n2)c(C(=O)OC)c1C (centres undefined) was read as PV pol inh 84.0.
`NS(=O)(=O)c1ccc(NC(=O)NCC2CCCC(CNC(=O)Nc3ccc(S(N)(=O)=O)cc3)C2)cc1` (centres undefined) gave PV pol inh inactive, Mtb MbtI inh inactive and MenB inh inactive.
For NS(=O)(=O)c1cccc(S(N)(=O)=O)c1 the results were PV pol inh inactive, Mtb MbtI inh inactive and MenB inh inactive.
